We go through 40 compounds from ChEMBL document CHEMBL3988442, “University of Dundee, Small-Polar-MMV Screening Library” (2021).

The structures appear in SMILES notation.

The assay deals with T1, Arginase-2, mitochondrial (Homo sapiens) (UniProt P78540).
T1 sequence (whole entry): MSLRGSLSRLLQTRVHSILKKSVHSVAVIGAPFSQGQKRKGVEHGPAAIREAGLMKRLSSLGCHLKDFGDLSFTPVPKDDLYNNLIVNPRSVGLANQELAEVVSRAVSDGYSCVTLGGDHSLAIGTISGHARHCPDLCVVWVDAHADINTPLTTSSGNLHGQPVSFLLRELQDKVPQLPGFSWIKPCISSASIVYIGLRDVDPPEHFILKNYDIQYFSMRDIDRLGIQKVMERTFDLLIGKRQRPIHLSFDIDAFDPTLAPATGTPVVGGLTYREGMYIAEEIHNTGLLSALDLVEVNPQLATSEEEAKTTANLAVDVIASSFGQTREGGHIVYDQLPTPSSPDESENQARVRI
Description: in vitro enzyme assay to detect the production of urea directly proportional to the activity of Arginase II. The conditions noted are these: 30 µM. Also on record: scale not given: in the data most compounds retested in dose-response had high values. Type of assay: functional.
For `COc1ccccc1Oc1ncccc1CNC(=O)[C@@H](N)[C@@H](C)O`, the Percent Effect is 3.78%.

`Cc1noc(C)c1CN1C[C@@H](N(C)Cc2ccco2)[C@H]2OCCC[C@H]21`: the Percent Effect worked out at 7.03%. As to `CC1=Nc2c(c(=O)[nH]n2C2CCCCC2)C(c2ccc(C(=O)O)cc2)S1` (stereo not given), the Percent Effect stood at 5.95%. For `Cc1nsc(N2CCCN(C(=O)NCc3cc(C)on3)CC2)n1` the value was 8.11%; for `OC(CN(Cc1ccccc1)Cc1cscn1)c1cccs1` (stereo not given), 8.11%. To `c1ccc(O[C@H]2CO[C@@]3(CCN(Cc4ccc5c(c4)OCO5)C3)C2)nc1` belongs 7.03%; to `Cc1nn(CCO)c(C)c1CNC1CCCCc2ccccc21` (stereo not given), 3.78%; to `c1ccc(OC2COC3(CCN(Cc4ccccn4)CC3)C2)cc1` (stereo not given), 0.54%. Take `O=C(Cn1nc2c(cc1=O)CSCC2)N[C@@H](Cc1ccccc1)C(=O)O`: the Percent Effect stood at 11.3%. `Cc1noc(C)c1CN1CCC[C@]2(C[C@@H](Oc3ccccn3)CO2)C1`: the Percent Effect was -26.5%. With `Cc1cccc(NC2CCc3c2[nH]c(=O)n(C2CCCCC2)c3=O)c1C` (stereo not given), the Percent Effect was -0.54%.

For `CN(C)C1CCCN(C(=O)CCc2csc(N)n2)CC1` (stereo not given), the Percent Effect was determined as 1.62%.

For the compound `CN1CCN(C(=O)Cn2ccc3c(Cl)cccc32)CC1`, the Percent Effect came to 4.87%. Consider `Cc1nc(N2CCN(C(=O)NCc3cscn3)CC2)sc1C`, for which the Percent Effect was found to be 5.95%. For `COc1ccc(CNCc2nnc3n2CC(C(F)(F)F)CC3)cc1` (stereo not given) the value was 9.19%.

For `CC(C)CN1CCC(NC(=O)c2ccc(Cl)cc2Cl)CC1`, the Percent Effect was -7.03%.

As for `COc1ccc2c(c1)OCC(CNC(=O)c1cc[nH]c1C)C2` (stereo not given), the Percent Effect is 8.11%. Consider `NC(=O)CN1CCC(c2cncc(-c3cccc(Cl)c3)n2)CC1`, for which the Percent Effect came to 2.7%. As for `COc1ccccc1Oc1ncccc1CNC(=O)C(C)CN` (stereo not given), the Percent Effect worked out at 11.3%.

For the compound `COc1ccccc1Oc1ncccc1CNC(=O)[C@H](N)CC(C)(C)C`, the Percent Effect amounted to 10.3%. For `CCc1cc(CNC(=O)N2CCN(c3nc(C)c(C)s3)CC2)on1` the value was 3.78%. To `CCCc1n[nH]cc1C(=O)NCC1COc2cc(OC)ccc2C1` (stereo not given) belongs 8.11%; to `OC(CN(Cc1ccccc1)Cc1cccnc1)c1cccs1` (stereo not given), -5.95%.

With `COC(=O)CCNC(=O)c1cc(Br)c2c(c1)OCCO2`, the Percent Effect is 5.95%. For `CN(C)C(=O)CN1CCC(c2cncc(-c3cccc(Cl)c3)n2)CC1` the value was -0.54%; for `COc1ccc(C2SC(C)=Nc3c2c(=O)[nH]n3C2CCCC2)cc1O` (stereo not given), 2.7%. For `Cc1nc(NCC2CC2)nc2c1COCC21CCN(C(=O)C(C)(C)C)C1` (stereo not given) the value was 8.11%; for `COc1ccc(-c2nc(CN3CC(n4cccn4)C3)no2)cc1`, 0.54%. To `COc1ccc2c(c1)OCC(CNC(=O)c1ccc3[nH]nnc3c1)C2` (stereo not given) belongs 8.11%; to `COc1cccc(C(=O)N2C[C@@H](C(=O)O)[C@H](c3ccccc3C)C2)c1`, 5.95%. Regarding `Cn1cc(CN2C[C@@H]3COC[C@]3(C(=O)NCc3cccs3)C2)cn1`, the Percent Effect came to 4.87%. For `Cc1cc(C(=O)N2CCCC(c3nccn3Cc3cscn3)C2)on1` (stereo not given) the value was 9.19%; for `COc1ncccc1CNC(=O)N(Cc1ccccc1F)C1CC1`, 5.95%.

As for `CN1CCC(N(Cc2ccccc2F)C(=O)NCc2ccncc2)CC1`, the Percent Effect came to 5.95%.

`OC(CN(Cc1ccccc1)Cc1ccccn1)c1cccs1` (stereo not given): the Percent Effect stood at 11.3%. For `Cc1nc(NCC2CC2)nc2c1COCC21CCN(C(=O)NC(C)C)C1` (stereo not given) the value was 7.03%; for `CCCS(=O)(=O)CC(=O)N1CCCC1c1noc(C2CC2)n1` (stereo not given), 7.03%.

For `O=c1[nH]c2c(c(=O)n1C1CCCCC1)CCC2Nc1ccccn1` (stereo not given), the Percent Effect came to 5.95%. For `Nc1ccc(C(=O)N2CCCC(c3nccn3Cc3cscn3)C2)cn1` (stereo not given) the value was 5.95%; for `CN(C)C(=O)[C@@H]1CCO[C@@H]2CCN(CCOCc3ccccc3)C[C@H]21`, 2.7%.
